# Compound activity from PubChem BioAssay.
# SMN2 splice enh: qHTS Assay for Enhancers of SMN2 Splice Variant Expression; actives 2.8% (n = 210,000); Potency, µM (doses to about 46.1 µM), for the others: at the highest dose activity change, positive = activation, usual class: activators; HEK293 SMN2-luciferase splicing reporter, luminescence, 30-36 h; further: % of control where 0% means no effect; nearly all actives have a fitted effect of over 55% in size
#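 qHTS luciferase splicing reporter: luminescence rises when SMN2 exon 7 is included in transfected HEK293 cells. Compound exposure lasted 30-36 h at 37C, with 4.5 mM final sodium butyrate as control, followed by a ONE-Glo read.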
# FLuc counter: qHTS profiling assay for firefly luciferase inhibitor/activator using purifed enzyme and Km concentrations of substrates (counterscreen for miR-21 project); Luciferin 4-monooxygenase (Photinus pyralis), P08659; purified FLuc, Km substrates, luminescence inhibition; Potency, µM (highest dose often 57.5 µM), for inactives: at the top dose activity change, negative = inhibition, usual class: inhibitors; actives 6.9% (n = 360,000);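 further: plate controls were vehicle for no effect and reference inhibitor for full effect; nearly all actives have a fitted effect of over 55% in size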
# Target sequence (P08659 whole entry, looked up): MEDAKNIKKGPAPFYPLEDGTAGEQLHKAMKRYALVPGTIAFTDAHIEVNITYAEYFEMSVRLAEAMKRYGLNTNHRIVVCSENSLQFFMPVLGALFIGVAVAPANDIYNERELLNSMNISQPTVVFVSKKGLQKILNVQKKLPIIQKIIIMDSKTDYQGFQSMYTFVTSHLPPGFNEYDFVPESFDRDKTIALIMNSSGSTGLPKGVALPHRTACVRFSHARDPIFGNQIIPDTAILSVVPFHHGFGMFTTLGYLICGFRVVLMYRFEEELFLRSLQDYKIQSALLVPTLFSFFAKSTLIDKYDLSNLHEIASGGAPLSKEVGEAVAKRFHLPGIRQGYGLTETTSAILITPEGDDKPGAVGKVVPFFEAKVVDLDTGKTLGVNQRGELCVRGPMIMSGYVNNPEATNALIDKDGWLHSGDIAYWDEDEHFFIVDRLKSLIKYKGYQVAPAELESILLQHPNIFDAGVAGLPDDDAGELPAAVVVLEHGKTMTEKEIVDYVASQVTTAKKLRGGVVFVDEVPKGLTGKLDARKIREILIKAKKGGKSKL
#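 Biochemical qHTS of compounds, final roughly 60 µM downward over six points, against 10 nM purified firefly luciferase using Km concentrations of substrates (10 uM D-luciferin, 10 uM ATP) in Tris acetate pH 7.5 buffer; luminescence output.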
# Rab9 prom act: qHTS Assay for Rab9 Promoter Activators. Potency, µM (titrated, usually from 9.22 µM), inactives show top-dose activation, negative = inhibition, most hits filed as activators. actives 2.8% (n = 320,000). Huh7 Rab9 promoter-luciferase reporter, luminescence, 24 h; further: % of control where 0% means no effect; nearly all actives have a fitted effect of over 60% in size
#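 Rab9 promoter-driven luciferase in stably transfected Huh7 cells; 1500 cells/well rested 2 h, exposed to compound in DMSO for 24 h at 37 °C, 5% CO2. Luminescence read 10 min after adding luciferase reagent at ambient temperature.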
# Luc counter: Counterscreen for Luciferase (Kinase-Glo TM) Inhibition; Kinase-Glo luciferase, ATP luminescence, 8 min; AID 1379, 2008; Potency, µM (series often up to 38.3 µM), inactives show top-dose activity change, negative = inhibition, hits mostly inhibitors; actives 0.28% (n = 200,000); further: on the % scale 0 is the no-effect control and ±100 the full control effect; nearly all actives have a fitted effect of over 60% in size
#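 Luminescence was the read-out, taken after 8-minute incubation at ambient temperature. Luciferase turned over luciferin with 10 uM ATP in imidazole pH 7.2 buffer containing KCl, MgCl2, Tween 20 and BSA.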
# NPC1 promoter act: qHTS Assay for NPC1 Promoter Activators. Huh7 NPC1 promoter luciferase reporter, 24 h. Potency, µM (highest dose often 9.22 µM), without a hit: at the highest dose activation, hits mostly activators. actives 2.4% (n = 320,000). AID 485313, 2010; further: % of control where 0% means no effect; nearly all actives have a fitted effect of over 60% in size
#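 Luciferase expression driven by the NPC1 promoter was measured in stably transfected Huh7 cells after a 24 h compound incubation, using a luciferase reagent and a luminescence read.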
# ELG1 genotoxic: qHTS screen for small molecules that induce genotoxicity in human embryonic kidney (HEK293T) cells expressing luciferase-tagged ELG1; HEK293T ELG1-luciferase reporter, luminescence, 16 h; actives 1.3% (n = 330,000); AID 504466, 2011; Potency, µM (doses to about 46 µM), inactives show at the top dose activity change, positive = activation, usual class: activators; further: % of control where 0% means no effect; nearly all actives have a fitted effect of over 60% in size
#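 Luminescence read-out: rising ELG1-luciferase signal, reflecting elevated ELG1 protein under genetic stress, flags genotoxic compounds. Cells were treated for 16 hr at 37 °C before ONE-Glo detection.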
# * marks the source's active call; other numbers are inactive results; ? = inconclusive; / = not tested or not shown. Rows were chosen to be rich in hits. Some 7.5% of all compounds tested hit in one or more screens of this group. The call rests on the fitted dose curve; in most records, active means well fitted curve in the direction sought with a large enough effect; inconclusive means small, poorly fitted or top-dose-only effect, or another doubt; inactive means no such curve, though single readings can be large; an effect the other way counts as inactive or inconclusive. Potency means the concentration at half of the fitted maximal effect.
SMILES,SMN2 splice enh,FLuc counter,Rab9 prom act,Luc counter,NPC1 promoter act,ELG1 genotoxic
Cc1cc(NS(=O)(=O)c2ccc(NC(=O)/C=C/c3ccc(Br)cc3)cc2)no1,/,19µM*,-1.6%,/,-5.9%,5.1%
COc1cccc(-c2nc3ccccc3s2)c1O,7.08µM*,0.338µM*,?,-11.6%,?,1.46µM*
CCOc1nc(-c2ccccc2)ccc1-c1noc(-c2ccncc2)n1,21.6%,-2.1%,2.7%,1.9%,0.4%,3.4%
CCc1noc(C)c1C(=O)Nc1nc2c(F)cc(F)cc2s1,/,12µM*,?,/,22.7%,-0.5%
CCN(CC)c1ccc(/C=N\NC(N)=O)cc1,2.5%,?,3.9%,-2.0%,-4.3%,16.1%
CCOC(=O)c1cnc(-n2nc(C)cc2C)nc1NC1CCCC1,/,-1.4%,-13.0%,/,-7.0%,-8.6%
NC(=O)/C(N=Nc1ccccc1)=N/Nc1ccccc1,/,-10.3%,-0.6%,/,1.5%,11.4%
Cc1ccc(NC(=O)/C(C#N)=C\c2ccc(Cl)cc2Cl)cc1C,-14.8%,-18.6%,/,/,/,/
O=C(Cn1c(=O)n(CCc2ccccc2)c(=O)c2cccnc21)Nc1ccc(F)cc1,-1.7%,-11.7%,/,/,/,/
CCOc1ccc(-c2c(=O)n(OCc3nc4ccccc4[nH]3)c3ccccc3[n+]2[O-])cc1,/,16.9µM*,20.5%,/,-3.1%,-1.8%
Cc1ccc(-c2nnc(-c3cccc(NC(=O)c4cccs4)c3)o2)cc1,-14.0%,2.69µM*,1.8%,1.7%,28.6%,-6.0%
O=C(CN1C(=O)COc2ccc(S(=O)(=O)N3CCCCCC3)cc21)NCCc1ccccc1,/,-11.6%,/,/,/,/
COc1ccc(C)c2sc(N(Cc3cccnc3)C(=O)C3CCCCC3)nc12,/,2.0%,/,/,/,/
COc1ccccc1N(CC(=O)NCC1CCCO1)C(=O)CNS(=O)(=O)c1ccccc1 (stereo not given),/,5.1%,-2.4%,/,0.7%,10.3%
CCOC(=O)c1ccc2c(c1)N(CC(=O)Nc1ccc(CC)cc1)C(=O)c1ccccc1S2,/,-2.1%,/,/,/,/
C/C=C/C=C\C(=O)Nc1cccc(C2=NOC3(C2)C[C@@H](C(N)=O)N(C(=O)c2cc([N+](=O)[O-])cc([N+](=O)[O-])c2)C3)c1 (stereo not given in full),/,3.01µM*,-7.1%,/,-1.1%,5.2%
Cc1ccc(-c2cc(C(=O)N3CCOCC3)c3cc(C)ccc3n2)cc1,/,6.75µM*,4.6%,/,15.1%,0.6%
C=CCn1c(=S)[nH]c2scc(-c3cccs3)c2c1=O,-78.8%,13.5µM*,0.6%,3.1%,-3.1%,-20.6%
COc1ccc(-c2cc(C(=O)N3CCCC3)no2)cc1,/,1.2µM*,0.631µM*,/,0.398µM*,2.91µM*
O=C(O)c1cc(-c2c[nH]c3ccccc23)nc2cc3ccccc3cc12,/,0.675µM*,25.3%,/,27.5%,17.4%
O=C(Nc1ccc2c(c1)OCCO2)c1cccc(Cl)c1,/,3.01µM*,2µM*,/,3.16µM*,?
CCC(C(=O)O/N=C(\N)c1cccc(C)c1)c1ccccc1 (stereo not given),4.1%,?,9.3%,-0.4%,15.4%,24.5%
CC(=O)NNc1ncnc2ccccc12,10.1%,-12.8%,0.1%,-0.9%,0.7%,1.3%
CC1=NN(c2nc(-c3ccc(F)cc3)cs2)C(=O)C1,-6.4%,16.9µM*,2.1%,-0.2%,0.1%,1.9%
Cc1ccnc(N=Cc2nc(-c3ccccc3Br)oc2O)c1,57.8%,5.36µM*,?,-6.5%,21.7%,11.6%
SMILES,SMN2 splice enh,FLuc counter,Rab9 prom act,Luc counter,NPC1 promoter act,ELG1 genotoxic
COc1cc(/C=N/N=C/c2cc(OC)c(O)c(OC)c2)cc(OC)c1O,14.0%,16.9µM*,0.2%,-4.1%,0.5%,3.1%
Cc1ccc2nc(-c3ccc4c(c3)OCCO4)cn2c1,/,0.0675µM*,-36.7%,/,-32.0%,?
CCOc1ccc(CCNC(=O)c2cc3c(-c4ccccc4F)nn(C)c3s2)cc1OCC,-49.0%,-10.3%,/,/,/,/
COCCNc1c(-c2cc3ccc(C)c(C)c3[nH]c2=O)nc2ccccn12,/,3.38µM*,0.708µM*,-2.2%,2.51µM*,?
Cn1cc(CNCc2ccc(OC(F)(F)F)cc2)c(-c2ccc3c(c2)OCCO3)n1,/,1.1%,-47.4%,-0.5%,-26.6%,-1.4%
CC(Cc1cccs1)NC(=O)Nc1ccccc1 (stereo not given),-11.5%,?,19.1%,0.2%,20.1%,5.6%
Cc1ccc2cc(CN(CCN(C)C)C(=O)Nc3ccc(Cl)cc3)c(=O)[nH]c2c1,/,10.7µM*,2.4%,0.5%,-0.1%,-0.8%
O=C(NC(=S)NNC(=O)c1cc2ccccc2cc1O)c1ccco1,-4.0%,16.9µM*,0.2%,0.3%,13.4%,3.4%
COC(=O)c1sc(-c2cccs2)cc1N,/,12µM*,26.5%,/,?,?
c1csc(-c2nc3ccccc3[nH]2)c1,12.6µM*,30.1µM*,?,-15.0%,?,15.0%
Nc1ncnc2[nH]c(=O)[nH]c12,0.4%,/,/,-1.6%,/,/
O=C(NCc1cccs1)c1ccc(CSc2nc3cccnc3n2Cc2ccc(F)cc2)cc1,/,-13.1%,/,/,/,/
CC(NC(=O)COC(=O)c1ccc(N(C)C)cc1)c1ccccc1 (stereo not given),10.7%,-8.0%,-5.0%,1.0%,-3.3%,-6.8%
Clc1ccccc1Nc1nc2ccccc2o1,/,1.69µM*,0.794µM*,/,?,?
O=C(c1ccco1)N1CCC2(CC1)CCN(c1ccccn1)CC2,-33.4%,/,/,-0.8%,/,/
O=C(N/N=C/c1cccc(O)c1)c1cc(-c2ccc3c(c2)OCO3)n[nH]1,7.7%,5.36µM*,1.1%,-3.2%,-1.9%,-2.3%
Cc1occc1-c1nnc(SCC(=O)Nc2ccccn2)o1,10µM*,-2.7%,?,1.1%,?,?
O=C(c1ccc(C(F)(F)F)cc1)n1ccc(-c2cccs2)n1,/,15.1µM*,1.4%,/,-3.2%,0.2%
O=C(Nc1nnc(SCC(=O)N2CCOCC2)s1)c1ccccc1Cl,-7.1%,8.49µM*,?,-9.3%,?,13.1%
c1ccc(-c2nnn(C34CC5CC(CC(C5)C3)C4)n2)cc1,?,16.9µM*,18.2%,-4.9%,6.7%,?
CN(c1cccc(NC(=O)COc2ccc(Cl)cc2Cl)c1)S(C)(=O)=O,29.9%,1.2µM*,?,0.5%,29.4%,8.0%
